Here are results for four molecules from PubChem BioAssay (EPA / NIEHS).

Inconclusive results are not listed. Activity calls are given as the source filed them. Rule for the calls, unless noted: active = hit-call score of the fitted dose curve at least 0.9, where 1 is the maximum; inactive = score below 0.9.

Experiment [1] in a line: ATG_PPRE_CIS: Attagene CIS-FACTORIAL HepG2 Assay for human Peroxisome Proliferator-activated Response Element (PPRE) (AID 2282958). To be noted: HepG2 PPRE cis-element reporter, Attagene transcription factor profiling; actives raise or lower the signal. In a few lines: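 Read-out: fluorescent reporter mRNA fragments resolved by capillary electrophoresis after RT-PCR. HepG2 cells carried transiently transfected PPRE-driven cis reporter constructs and were dosed for 24 h; gain or loss of signal fitted relative to DMSO.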

A short description of experiment [2]: ATG_RORE_CIS: Attagene CIS-FACTORIAL HepG2 Assay for human RAR-related Orphan Receptor Element (RORE) (AID 2282959). To be noted: HepG2 Attagene cis-factorial RORE reporter, mRNA; actives raise or lower the signal. The essentials:
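Readout: fluorescent reporter mRNA by RT-PCR plus capillary electrophoresis, 24 h after dosing transfected HepG2 cells. Endogenous transcription factor activity on a cis promoter element is measured. Gain or loss of signal fitted against DMSO.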

A short description of experiment [3]: ATG_Sox_CIS: Attagene CIS-FACTORIAL HepG2 Assay for human SRY-box transcription factor (SOX) (AID 2282960). To be noted: HepG2 Attagene cis-factorial SOX reporter, mRNA; actives raise or lower the signal. The essentials: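 Read-out: fluorescent RT-PCR products of SOX1-linked reporter transcripts resolved by capillary electrophoresis, fitted bidirectionally against DMSO. Transiently transfected HepG2 cells, 24 h after chemical exposure, endogenous transcription factor activity.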

In experiment [4] the target is Transcription factor Sp1 (Homo sapiens) (UniProt P08047). In words: ATG_Sp1_CIS: Attagene CIS-FACTORIAL HepG2 Assay for human Specificity Protein 1 (Sp1) (AID 2282961). To be noted: HepG2 Sp1 cis-reporter transcription, actives raise or lower the signal. In a few lines:
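Read-out: fluorescence of 6-FAM-labeled, HpaI-digested RT-PCR products separated by capillary electrophoresis. HepG2 cells carried transfected cis-element reporter units and were exposed to chemicals for 24 h; gain or loss of signal fitted relative to DMSO.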

Experiment [5] can be described thus: ATG_SREBP_CIS: Attagene CIS-FACTORIAL HepG2 Assay for human Sterol Regulatory Element Binding (SREBP) (AID 2282962). To be noted: HepG2 Attagene cis-factorial SREBP reporter, mRNA; actives raise or lower the signal. The essentials:
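HepG2 cells transiently transfected with multiplexed cis-element reporter units report endogenous transcription factor activity. After 24 h of chemical exposure, reporter mRNA was quantified by RT-PCR, 6-FAM labelling, HpaI digestion and capillary electrophoresis; bidirectional fits used DMSO as baseline.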

Experiment [6] can be described thus: ATG_TA_CIS: Attagene CIS-FACTORIAL HepG2 Assay for human TA Basal Promoter (AID 2282964). To be noted: HepG2 Attagene CIS-factorial TA basal promoter reporter; actives raise or lower the signal. In a few lines:
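Read-out: fluorescent reporter-transcript fragments resolved by capillary electrophoresis after RT-PCR and HpaI digestion. Source: HepG2 cells carrying transiently transfected multi-reporter cis constructs, treated 24 h. Endpoint fitted bidirectionally relative to DMSO.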

Experiment [7] in a line: ATG_TAL_CIS: Attagene CIS-FACTORIAL HepG2 Assay for human TAL Basal Promoter (AID 2282966).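 Note: background control endpoint measuring basal TAL promoter reporter mRNA not a specific factor.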 To be noted: HepG2 Attagene cis-factorial TAL promoter reporter; actives raise or lower the signal. The essentials:
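Fluorescence of labelled reporter cDNA fragments, resolved by capillary electrophoresis, gave the readout. Human HepG2 liver cells carried transiently transfected cis-element reporter units and were treated for 24 hours; activity was fitted bidirectionally against DMSO.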

A short description of experiment [8]: ATG_TGFb_CIS: Attagene CIS-FACTORIAL HepG2 Assay for human Transforming Growth Factor (TGF) (AID 2282967). To be noted: HepG2 Attagene CIS TGFb reporter, mRNA transcription; actives raise or lower the signal. The essentials:
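Transient MRTU transfection of HepG2 (FuGene 6). Dose 24 h. TriZol RNA, oligo(dT) RT, PCR, 6-FAM primer extension, HpaI cut, CE. Bidirectional fit, DMSO = baseline.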

Experiment [9] in a line: ATG_VDRE_CIS: Attagene CIS-FACTORIAL HepG2 Assay for human Vitamin D Receptor Element (VDRE) (AID 2282968). To be noted: HepG2 VDRE cis-reporter transcription, actives raise or lower the signal. In a few lines: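 Cell-based multiplexed reporter format in human liver HepG2 cells, 24 h post-dose. Fluorescence from capillary electrophoresis of reporter cDNA gives the signal, with DMSO as negative control and baseline.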

Experiment [10] has as its target Estrogen receptor (Homo sapiens) (UniProt P03372). In words: ATG_ERa_TRANS: Attagene TRANS-FACTORIAL HepG2 Assay for human Estrogen Receptor alpha (ERa) (AID 2282970; active = hit-call score of the fitted dose curve at least 0.9, where 1 is the maximum). To be noted: HepG2 Attagene TRANS ERa GAL4 reporter, mRNA. The essentials:
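Human liver HepG2, transient transfection of multiple GAL4-UAS reporter units; TRANS format (exogenous NR-Gal4 chimera). 24 h dosing. Readout: reporter mRNA, RT-PCR, 6-FAM primer extension, HpaI digest, capillary electrophoresis. Positive direction vs DMSO.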

Experiment [11] has as its target Steroid hormone receptor ERR1 (Homo sapiens) (UniProt P11474). In words: ATG_ERRa_TRANS: Attagene TRANS-FACTORIAL HepG2 Assay for human Estrogen-Related Receptor alpha (ERRa) (AID 2282971; active = hit-call score of the fitted dose curve at least 0.9, where 1 is the maximum). To be noted: HepG2 Attagene TRANS reporter, ERRa transactivation. The essentials:
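Reporter transcript induction was quantified by RT-PCR and capillary electrophoresis of FAM-labelled, HpaI-cut products after 24 h treatment of HepG2 cells carrying transiently transfected GAL4-UAS reporter units and an exogenous ERRa-Gal4 fusion; activity scored as increase over DMSO.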

Experiment [12] can be described thus: ATG_M_19_TRANS: Attagene TRANS-FACTORIAL HepG2 Assay for M19 Transcription Factor (Internal Marker) (AID 2282974; active = hit-call score of the fitted dose curve at least 0.9, where 1 is the maximum). To be noted: HepG2 Attagene TRANS-FACTORIAL M19 internal marker reporter. In a few lines: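 24 h chemical exposure of transiently transfected HepG2 (MRTU library). RNA → oligo(dT) RT → PCR → 6-FAM labelling → HpaI cut → CE fluorescence. Positive-direction fit vs DMSO baseline; background internal-marker readout.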

Experiment [13] can be described thus: ATG_PXRE_CIS: Attagene CIS-FACTORIAL HepG2 Assay for human Pregnane X Receptor Element (PXRE) (AID 2282957). To be noted: HepG2 Attagene CIS-FACTORIAL PXRE reporter, mRNA; actives raise or lower the signal. In a few lines:
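Transfect HepG2 with MRTUs (cis promoter elements); dose chemical, incubate 24 h; isolate RNA, RT with oligo(dT), PCR, 6-FAM label, HpaI cut, CE. Gain/loss fit vs DMSO.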

In experiment [14] the target is Signal transducer and activator of transcription 3 (Homo sapiens) (UniProt P40763). In words: ATG_STAT3_CIS: Attagene CIS-FACTORIAL HepG2 Assay for human Signal Transducer and Activator of Transcription 3 (STAT3) (AID 2282963). To be noted: HepG2, Attagene cis-factorial STAT3 reporter transcription; actives raise or lower the signal. In a few lines: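 Values derive from bidirectional fits relative to DMSO of reporter mRNA levels, measured by RT-PCR with capillary electrophoresis, in HepG2 cells carrying transiently transfected cis-regulated reporter units and exposed 24 h.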

Experiment [15] is described as follows: ATG_TCF_b_cat_CIS: Attagene CIS-FACTORIAL HepG2 Assay for human T-Cell-Factor with beta-catenin (TCF/b-cat) (AID 2282965). To be noted: HepG2 TCF/beta-catenin cis-reporter transcription, actives raise or lower the signal. In a few lines: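 HepG2, transient MRTU transfection, cis-element-driven reporters (endogenous TFs). 24 h compound exposure. Readout: reporter mRNA by RT-PCR + 6-FAM primer extension, HpaI digest, capillary electrophoresis. Gain/loss fit vs DMSO baseline.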

The target of experiment [16] is X-box-binding protein 1 (Homo sapiens) (UniProt P17861). In words: ATG_Xbp1_CIS: Attagene CIS-FACTORIAL HepG2 Assay for human X-box Binding Protein 1 (XBP1) (AID 2282972). To be noted: HepG2 XBP1 cis-element reporter, Attagene multiplex; actives raise or lower the signal. In a few lines: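 HepG2 cells transiently transfected with cis-regulated multiple reporter transcription units; endogenous transcription factor activity measured 24 hours after chemical dosing. Reporter mRNA quantified by RT-PCR, 6-FAM primer extension, HpaI digestion and capillary electrophoresis; bidirectional fitting versus DMSO.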

Experiment [17] in a line: ATG_GAL4_TRANS: Attagene TRANS-FACTORIAL HepG2 Assay for GAL4 (Internal Marker) (AID 2282976; active = hit-call score of the fitted dose curve at least 0.9, where 1 is the maximum). To be noted: HepG2 Attagene TRANS GAL4 internal marker reporter. In a few lines: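 First, HepG2 cells were transfected with reporter units under GAL4-UAS control. Next, they were treated with chemical for 24 h. Finally, RNA was reverse-transcribed, PCR-amplified, FAM-labelled and resolved by capillary electrophoresis, with induction scored against DMSO.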

Experiment [18] has as its target Nuclear receptor subfamily 1 group I member 3 (Homo sapiens) (UniProt Q14994). In words: ATG_CAR_TRANS: Attagene TRANS-FACTORIAL HepG2 Assay for human Constitutive Androstane Receptor (CAR) (AID 2282969; active = hit-call score of the fitted dose curve at least 0.9, where 1 is the maximum;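 note: activators raise reporter mRNA above DMSO so AC50 marks induction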). To be noted: HepG2 Attagene TRANS-FACTORIAL CAR reporter. In a few lines:
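HepG2 cells transiently transfected with GAL4-UAS reporter units; TRANS format reads activity of exogenous chimeric NR-Gal4 protein. After 24 h dosing, reporter mRNA quantified by RT-PCR, 6-FAM labelling and capillary electrophoresis; gain of signal fitted against DMSO.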

Chain of X-box-binding protein 1 (Homo sapiens) (P17861 whole entry, looked up): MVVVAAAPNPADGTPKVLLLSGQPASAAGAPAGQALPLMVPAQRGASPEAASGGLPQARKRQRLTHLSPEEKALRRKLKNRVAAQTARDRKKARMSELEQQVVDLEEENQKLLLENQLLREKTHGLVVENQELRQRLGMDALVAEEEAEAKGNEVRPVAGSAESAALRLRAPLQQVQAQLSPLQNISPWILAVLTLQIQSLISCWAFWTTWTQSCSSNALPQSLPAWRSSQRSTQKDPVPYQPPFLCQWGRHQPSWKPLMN
Chain of Estrogen receptor (Homo sapiens) (P03372 whole entry, looked up, the tested form may be a part): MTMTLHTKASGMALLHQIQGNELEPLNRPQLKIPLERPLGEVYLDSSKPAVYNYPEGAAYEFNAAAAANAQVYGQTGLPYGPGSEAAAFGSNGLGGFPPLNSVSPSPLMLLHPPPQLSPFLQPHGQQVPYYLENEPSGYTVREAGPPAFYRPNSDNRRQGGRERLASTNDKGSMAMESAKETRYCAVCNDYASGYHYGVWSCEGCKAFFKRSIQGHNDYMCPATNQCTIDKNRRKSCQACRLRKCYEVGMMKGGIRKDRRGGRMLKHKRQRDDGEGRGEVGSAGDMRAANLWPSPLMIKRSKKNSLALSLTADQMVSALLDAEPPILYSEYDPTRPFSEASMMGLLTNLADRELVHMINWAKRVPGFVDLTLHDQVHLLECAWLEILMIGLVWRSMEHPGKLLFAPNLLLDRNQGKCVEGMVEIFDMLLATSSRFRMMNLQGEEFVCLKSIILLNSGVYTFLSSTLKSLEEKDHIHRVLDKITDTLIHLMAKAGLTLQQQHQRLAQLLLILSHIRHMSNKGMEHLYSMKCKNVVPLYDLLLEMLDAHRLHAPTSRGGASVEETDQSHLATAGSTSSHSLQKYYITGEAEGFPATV
Chain of Signal transducer and activator of transcription 3 (Homo sapiens) (P40763 whole entry, looked up): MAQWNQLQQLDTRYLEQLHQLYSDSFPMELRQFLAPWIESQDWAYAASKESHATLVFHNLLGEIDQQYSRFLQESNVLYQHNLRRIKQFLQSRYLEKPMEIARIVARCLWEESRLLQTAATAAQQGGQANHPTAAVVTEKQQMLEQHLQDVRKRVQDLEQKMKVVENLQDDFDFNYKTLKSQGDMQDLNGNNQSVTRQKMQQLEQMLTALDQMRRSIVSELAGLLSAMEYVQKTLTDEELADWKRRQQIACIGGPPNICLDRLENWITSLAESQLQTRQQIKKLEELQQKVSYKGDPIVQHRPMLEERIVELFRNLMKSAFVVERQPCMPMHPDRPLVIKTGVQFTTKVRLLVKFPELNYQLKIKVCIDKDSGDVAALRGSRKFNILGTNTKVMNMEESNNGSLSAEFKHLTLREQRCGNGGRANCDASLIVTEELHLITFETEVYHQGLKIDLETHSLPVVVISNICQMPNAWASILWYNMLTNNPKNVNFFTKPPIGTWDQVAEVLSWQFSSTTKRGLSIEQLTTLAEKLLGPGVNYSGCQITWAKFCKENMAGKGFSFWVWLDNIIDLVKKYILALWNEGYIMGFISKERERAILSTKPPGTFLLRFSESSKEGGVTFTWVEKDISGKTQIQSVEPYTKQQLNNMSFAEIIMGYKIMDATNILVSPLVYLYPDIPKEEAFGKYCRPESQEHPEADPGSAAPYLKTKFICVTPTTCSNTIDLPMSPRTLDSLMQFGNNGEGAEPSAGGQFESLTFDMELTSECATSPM
Chain of Transcription factor Sp1 (Homo sapiens) (P08047 whole entry, looked up): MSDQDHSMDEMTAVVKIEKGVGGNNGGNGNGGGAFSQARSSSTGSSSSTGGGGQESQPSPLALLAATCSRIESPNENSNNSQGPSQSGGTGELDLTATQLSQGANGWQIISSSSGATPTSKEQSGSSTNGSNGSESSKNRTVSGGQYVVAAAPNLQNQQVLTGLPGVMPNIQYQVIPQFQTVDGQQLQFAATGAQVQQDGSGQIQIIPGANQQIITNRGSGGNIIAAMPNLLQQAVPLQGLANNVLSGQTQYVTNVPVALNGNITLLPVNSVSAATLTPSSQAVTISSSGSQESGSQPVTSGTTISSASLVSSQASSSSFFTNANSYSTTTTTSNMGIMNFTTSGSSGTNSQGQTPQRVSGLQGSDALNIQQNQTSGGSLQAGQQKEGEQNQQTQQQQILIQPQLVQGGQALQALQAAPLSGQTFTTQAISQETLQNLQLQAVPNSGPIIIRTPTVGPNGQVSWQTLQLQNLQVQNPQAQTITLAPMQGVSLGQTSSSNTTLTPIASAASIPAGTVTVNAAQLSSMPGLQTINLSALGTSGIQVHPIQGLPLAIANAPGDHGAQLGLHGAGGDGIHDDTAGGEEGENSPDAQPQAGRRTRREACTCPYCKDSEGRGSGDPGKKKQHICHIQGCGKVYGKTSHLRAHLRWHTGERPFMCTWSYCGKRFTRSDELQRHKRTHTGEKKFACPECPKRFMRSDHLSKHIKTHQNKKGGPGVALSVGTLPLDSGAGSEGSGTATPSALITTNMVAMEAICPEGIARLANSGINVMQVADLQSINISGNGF
Chain of Nuclear receptor subfamily 1 group I member 3 (Homo sapiens) (Q14994 whole entry, looked up, the tested form may be a part): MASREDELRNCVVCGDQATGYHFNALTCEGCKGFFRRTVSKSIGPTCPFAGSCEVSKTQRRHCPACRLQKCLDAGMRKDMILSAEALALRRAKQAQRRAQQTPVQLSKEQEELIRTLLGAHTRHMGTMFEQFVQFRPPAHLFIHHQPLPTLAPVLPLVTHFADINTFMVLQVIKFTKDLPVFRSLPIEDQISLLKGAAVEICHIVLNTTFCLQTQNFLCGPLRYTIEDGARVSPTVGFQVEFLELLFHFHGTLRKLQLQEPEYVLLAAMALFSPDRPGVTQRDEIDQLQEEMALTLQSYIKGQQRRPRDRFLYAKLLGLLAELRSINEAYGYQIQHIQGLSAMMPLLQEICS
Chain of Steroid hormone receptor ERR1 (Homo sapiens) (P11474 whole entry, looked up, the tested form may be a part): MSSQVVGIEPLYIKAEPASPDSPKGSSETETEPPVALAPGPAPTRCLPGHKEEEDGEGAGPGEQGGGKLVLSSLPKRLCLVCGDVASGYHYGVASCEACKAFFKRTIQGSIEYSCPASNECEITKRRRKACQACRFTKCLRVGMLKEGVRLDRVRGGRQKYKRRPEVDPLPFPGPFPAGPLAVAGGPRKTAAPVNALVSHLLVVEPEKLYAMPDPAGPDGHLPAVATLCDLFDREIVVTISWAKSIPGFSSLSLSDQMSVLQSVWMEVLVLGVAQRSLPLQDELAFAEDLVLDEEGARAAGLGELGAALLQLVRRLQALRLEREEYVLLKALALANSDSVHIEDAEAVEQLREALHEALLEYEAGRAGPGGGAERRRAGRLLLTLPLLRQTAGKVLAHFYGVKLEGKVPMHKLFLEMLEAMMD

As to `O=S(=O)(O)c1cc(S(=O)(=O)O)c2ccc3c(S(=O)(=O)O)cc(S(=O)(=O)O)c4ccc1c2c43`, the call in [1], in experiment [2], in experiment [3], in [4], in experiment [5] and in experiment [6] was inactive. In addition, the result in [7], in experiment [8], in experiment [9], in [10], in experiment [11] and in experiment [12] was inactive.

On to `CCCCCCCC/C=C\CCCCCCCC(=O)O`, for which the call in [13], in experiment [1], in experiment [2], in experiment [3], in [4] and in experiment [5] was inactive. Besides, the call in experiment [14], in experiment [6], in [15], in experiment [7], in [8] and in experiment [10] was inactive. The outcome in [16] and in experiment [17] was inactive.

Turning to `COC(=O)c1cc(Cl)ccc1[N+](=O)[O-]`, the AC50 (as a rule, the concentration at which the activity in the assay is half-maximal) in experiment [13] was 76.1 µM (active). In addition, the outcome in [1], in [2], in [3], in [5], in experiment [14] and in experiment [6] was inactive. The call in experiment [15], in experiment [7], in [8], in experiment [9], in experiment [18] and in experiment [10] was inactive. Also, the molecule was called inactive in [16] and in [12].

As for `CCCCCc1ccc(Cl)cc1`, the molecule was classed as inactive in experiment [13], in experiment [2], in [3], in experiment [5], in experiment [14] and in experiment [6]. Besides, the outcome in experiment [15], in experiment [8], in experiment [9], in [10], in experiment [16] and in experiment [12] was inactive. For the same molecule, in experiment [17], the molecule was called inactive. In addition, the AC50 in experiment [1] was 25.9 µM (active); in experiment [4], 177 µM (active).
